Assay outcomes: PubChem BioAssay, National Center for Advancing Translational Sciences (NCATS)
A selection: hits, their analogues and other compounds. The true share with any hit is near 1.3%.
TRPV1 PAM – potentiators of human vanilloid receptor 1 (TRPV1); potentiation, % at 8.33 µM; TRPV1-expressing cells, Fluo-8 calcium influx, capsaicin EC20 potentiation; hit rate 0.02% among 320,000; in the data active = potentiation above about 80%; inconclusive = between about 30% and that limit; also: 0% is about no effect
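TRPV1-expressing cells were cultured overnight at 35.5C and loaded with Fluo-8 calcium dye for 40 to 90 min at room temperature. After a 10 s baseline, compound was added and calcium influx was read kinetically for 3 min (ex 480/em 520 nm).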
KCNH2 WT inh – KCNH2 (human, wildtype) channel inhibition; Q12809; U2OS, BacMam KCNH2, thallium flux FluxOr; stronger effect = lower value; activity change, % at 1.84 µM; hit rate 0.37% among 340,000;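 active = maximum activity change below -70%; inconclusive = maximum activity change between -70% and -50%; inactive = maximum activity change above -50%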; also: % is scaled to controls: 0 for no effect and ±100 for the full control effect
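U2OS cells transduced with wild-type KCNH2 virus are loaded with FluxOr dye for 45 min, and thallium flux is measured in kinetic reads before and after stimulation buffer. Rate constants are normalized to DMSO controls.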
TRPV1 agonist – agonists of human vanilloid receptor 1 (TRPV1); Q8NER1; TRPV1-expressing cells, Fluo-8 calcium influx, agonist mode; activation, % at 8.33 µM; hit rate 0.19% among 320,000; AID 540275; in the data active = activation above about 80%; inconclusive = between about 30% and that limit; also: 0% is about no effect
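Fluo-8 calcium influx in TRPV1-expressing cells, kinetic read (ex 480/em 520 nm). Compound added and read 3 min for agonist activity, followed by capsaicin at EC20 final and 2 min further read for enhancement.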
TRPML1 agonist – human mucolipin-1 channel agonism; Q9GZU1; hit rate 0.12% among 410,000; activation, % (no concentration beside the values); TRPML1-expressing cells, Ca2+ dye fluorescence, FDSS; AID 624414; in the data active = activation above about 50%; inconclusive = mostly about 30% to 49%; also: 0% is about no effect
Target sequence (Q9GZU1 whole entry, looked up): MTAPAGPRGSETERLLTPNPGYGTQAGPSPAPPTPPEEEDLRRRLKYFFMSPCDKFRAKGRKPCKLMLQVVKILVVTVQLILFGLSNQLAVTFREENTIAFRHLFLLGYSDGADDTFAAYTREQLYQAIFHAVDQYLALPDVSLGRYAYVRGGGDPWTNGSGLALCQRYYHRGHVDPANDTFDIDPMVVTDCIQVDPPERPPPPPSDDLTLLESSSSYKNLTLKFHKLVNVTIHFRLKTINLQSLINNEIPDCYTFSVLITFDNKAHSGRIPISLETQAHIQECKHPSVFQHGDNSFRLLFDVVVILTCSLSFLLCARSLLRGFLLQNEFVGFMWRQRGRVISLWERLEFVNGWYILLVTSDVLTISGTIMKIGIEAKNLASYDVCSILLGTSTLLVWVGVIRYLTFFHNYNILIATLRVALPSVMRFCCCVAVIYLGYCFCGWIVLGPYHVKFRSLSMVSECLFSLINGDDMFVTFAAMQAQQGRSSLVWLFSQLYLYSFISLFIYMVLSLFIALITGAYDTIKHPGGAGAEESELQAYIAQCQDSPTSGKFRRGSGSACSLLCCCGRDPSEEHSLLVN
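Kinetic FDSS Ca2+ read in Tet-induced TRPML1-DL cells (ABD Ca8 dye plus quencher, 45-90 min RT loading): baseline, then compound, then 110 s agonist window; EC80 agonist 54-4 at 4uM final added afterwards for a 110 s antagonist window.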
KCNH2 3.1 inh – inhibitors of human KCNH2 3.1 potassium channel isoform | U2OS KCNH2 3.1, thallium flux FluxOr; stronger effect = lower value | activity change, % (tested at about 1.8 µM) | hit rate 0.95% among 340,000;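 active = maximum activity change below -70%; inconclusive = maximum activity change from -70% to -50%; inactive = maximum activity change above -50%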;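 also: thallium influx rate constant from kinetic fluorescence after stimulation buffer; % is scaled to controls: 0 for no effect and ±100 for the full control effect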
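Kinetic fluorescence (2 min after stimulation buffer) measures Tl+ influx through KCNH2 3.1 expressed by viral transduction in U2OS cells; the rate constant is normalized against DMSO controls serving as positive and negative references.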
TRPML1 inh – inhibitors of human TRPML1 channel | AID 624415 | hit rate 0.02% among 390,000 | activity change, negative = inhibition, % (concentration not given with the values) | Q9GZU1 | TRPML1-inducible cells, Ca2+ dye fluorescence, FDSS; stronger effect = lower value; inhibition of EC80 agonist-evoked calcium signal; in the data active = activity change below about -50%; inconclusive = between about -30% and that limit;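 also: stimulus is agonist 54-4 at its EC80 concentration; % is scaled to controls: 0 for no effect and ±100 for the full control effect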
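Tet-induced TRPML1-DL cells loaded with Ca8 no-wash calcium dye were read kinetically on FDSS. Compound addition was followed by EC80 agonist 54-4 (4 uM final); inhibition was read over 110 s.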
The depositor's hits bear a star; u = inconclusive; x = no result given.

SMILES	TRPV1 PAM	KCNH2 WT inh	TRPV1 agonist	TRPML1 agonist	KCNH2 3.1 inh	TRPML1 inh
O=C(NNc1ccccc1F)c1sccc1Cl	x	x	x	0	x	x
CN1C[C@@H]2C(c3ccccc3)C3(c4ccccc4)CC2(C3)[C@H]1c1ccccc1 (some centres not stated)	-14	6	16	1	-43	-6
CC(C)CNc1ncnc2oc(-c3ccco3)c(-c3ccco3)c12	x	x	x	-1	x	x
OCCC1CN(Cc2cccn2-c2nccs2)CCN1Cc1ccc(F)c(F)c1 (configuration not stated)	13	-47	3	1	-85*	1
OCC1(Cc2ccccc2)CCN(Cc2ccc(-c3ccco3)cc2)CC1	15	-11	0	0	-85*	4
COc1ccc(OC)c(S(=O)(=O)Nc2ccccc2C)c1	-1	28	2	0	-1	-12
Cc1ccc(CNC(=O)c2cc(-c3ccc(C)cc3)nc3n[nH]c(-c4cccc([N+](=O)[O-])c4)c23)cc1	x	x	x	1	x	4
CCC1C(=O)CC(c2ccco2)NC1c1ccco1 (configuration not stated)	-7	-10	4	-1	-6	5
CN(C)c1ccc(N=Nc2ccccc2C(=O)OCC(=O)N2CCCC2)cc1	6	-26	-1	5	-83*	15
O=S(=O)(c1ccc(S(=O)(=O)N(Cc2ccco2)Cc2ccccc2Cl)cc1)N1CCCC1	8	2	1	0	-7	-6
Cn1c(=O)n(C)c2cc(N3CCOCC3)c(NS(=O)(=O)c3ccc(Br)cc3)cc21	x	x	x	-1	x	12
O=[N+]([O-])c1ccc(Cl)c(S(=O)(=O)/N=C(/Sc2ccc(Br)cc2)c2ccccc2)c1	x	x	x	0	x	x
CCCCn1nnnc1SCC(=O)NC1CCCCC1	15	-123*	-7	-1	-8	1
C=CCNC(=O)c1ccc(N(Cc2ccc(Cl)cc2)S(C)(=O)=O)cc1	-3	0	1	1	-3	-12
CC(Sc1nnc(C(F)(F)F)n1C)C(=O)Nc1ccc(N2CCOCC2)cc1 (configuration not stated)	x	-140*	x	0	-186*	13
CCc1ccc(Nc2nnc(SC3CCOC3=O)s2)cc1 (configuration not stated)	2	14	82*	0	5	15
CCN(CC)c1ccc2cc(C=O)c(=O)oc2c1	-3	25	u	113*	-15	-22
Cn1c(=O)[nH]c(=O)c2c1nc(SCCN1CCCCC1)n2Cc1ccccc1	-1	-40	-3	1	-74*	4
CSc1cccc(NC(=O)CC(c2ccc(F)cc2)N2Cc3ccccc3C2=O)c1 (configuration not stated)	x	x	x	0	x	3
CCCCCCCCOC(=O)c1c(CSC(=N)N)n(C)c2cc(Br)c(OC(C)=O)cc12	9	-95*	0	0	-102*	2
O=C(NN=C1CCCC1)c1ccc([N+](=O)[O-])cc1	-15	-222*	25	0	0	0
CC(C)c1ccc(N=Cc2c(O)c3ccccc3oc2=O)cc1	-7	-5	83*	x	36	x
O=C(CSc1nnc(-c2cccc(Br)c2)o1)NCC1CCCO1 (configuration not stated)	x	-218*	x	0	-174*	-2
CCCCOc1ccc(OC(=O)c2sc3ncn(Cc4cccc(F)c4)c(=O)c3c2C)cc1	x	x	x	0	x	-4
COc1ccc2c(c1)C/C(=C\c1ccc(N(C)C)cc1)C2=O	x	x	x	72*	x	x
SMILES	TRPV1 PAM	KCNH2 WT inh	TRPV1 agonist	TRPML1 agonist	KCNH2 3.1 inh	TRPML1 inh
CC(COc1ccccc1)N1CCC(CO)(Cc2ccccc2)CC1 (configuration not stated)	-2	13	1	0	-72*	-16
O=S1(=O)CCO[C@H]2CCCC[C@@H]2N1Cc1ccc(Cl)cc1	x	x	x	-1	x	x
CC(=O)c1ccc(NC(=O)N2CCN(c3ccc(C)cc3)C(C)C2)cc1 (configuration not stated)	2	x	84*	0	8	18
c1ccc2c(c1)OCCOCCOc1ccccc1OCCOCCO2	-10	23	3	0	-79*	21
CCCCCCCNC(=O)C1(CC2CC(c3cccc(Br)c3)=NO2)CCNCC1 (configuration not stated)	-1	-8	8	4	-77*	-3
COc1ccc(C(=O)Nc2ccc(S(=O)(=O)N3CCOCC3)cc2)cc1	x	3	x	1	-4	-12
CC(C)c1nnc(NC(=O)CC(C)c2ccccc2)s1 (configuration not stated)	21	-14	-2	-1	-13	25
COc1cccc(CN2Cc3cccc4c3[C@H](C=CC4)CC2=O)c1	x	x	x	0	x	x
CCC(=O)Nc1ccc(-c2nnc(SCc3ccccc3)n2C)cc1	x	x	x	0	x	x
O=C(Nc1ccc2c(c1)OCCO2)c1cc2ccccc2o1	-17	-3	81*	-1	7	33
S=C(NCc1ccccc1)N1CCN(c2ccccc2)CC1	-11	0	u	0	-74*	-1
CN(CC(=O)Nc1ccc(N2CCOCC2)cc1)CC(=O)Nc1ccc(N2CCOCC2)cc1	-3	-30	4	0	6	-25
NNC(=O)c1ccc(COc2ccc(Br)cc2)o1	-30	12	u	0	0	-12
C[C@@H]1[C@H](c2ccccc2)OCCS(=O)(=O)N1Cc1ccccc1F	x	x	x	-1	x	x
COC(=O)/C(=C\C(=O)c1ccc([N+](=O)[O-])cc1)Nc1ccc(OC)cc1	-4	-6	1	1	-77*	29
Cc1cc(NC(=O)COC(=O)CC2CCCC2)c([N+](=O)[O-])cc1C	-6	-13	18	0	-72*	-10
O=C(NCCCNC(=O)c1ccccc1Br)c1ccccc1Br	8	-4	-8	-2	-9	9
O=C(CSc1ncc2c(n1)-c1ccccc1N(Cc1ccc(Cl)cc1)S2(=O)=O)c1ccc(Cl)cc1	x	x	x	1	x	-1
O=C(NCCCn1ccnc1)c1cc(-c2ccc(Cl)cc2)nc2ccccc12	3	-79*	3	-1	-82*	9
Cc1cc(C)nc(NC(=NCCc2c[nH]c3ccccc23)NC(=O)C(C)(C)C)n1	12	9	25	3	-88*	30
CCCOP(=O)(c1ccc(N(C)C)cc1)C(Nc1ccccc1)c1ccc(N(C)C)cc1 (configuration not stated)	-8	1	u	1	-21	21
COc1ccc(/C=C/C(=O)NCCCN2CCCC2)cc1	18	20	-1	x	-4	x
CC1=C(C(=O)Nc2cccnc2)C(c2ccccc2)n2nc(SCc3ccccc3F)nc2N1 (configuration not stated)	x	x	x	-1	x	-3
COc1cc(CN2CCC(n3nccc3NC(=O)c3ccccc3OC)CC2)ccc1F	-6	-106*	4	0	-70*	7
